proKLK7 act – proKLK7 zymogen activators, primary screen, biochemical, fluorescence intensity; Kallikrein-7 (Homo sapiens), P49862; purified proKLK7, EDANS-DABCYL substrate fluorescence; 100% is mature enzyme control, 0% vehicle; activation, % at 7 µM; 370,000 tested, 0.9% active; AID 652039, 2013;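 active means activation above the mean of all tested compounds plus 3 SD, computed per campaign excluding outliers beyond control limits, cut at about 13% in these data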
Target sequence (P49862 whole entry, looked up): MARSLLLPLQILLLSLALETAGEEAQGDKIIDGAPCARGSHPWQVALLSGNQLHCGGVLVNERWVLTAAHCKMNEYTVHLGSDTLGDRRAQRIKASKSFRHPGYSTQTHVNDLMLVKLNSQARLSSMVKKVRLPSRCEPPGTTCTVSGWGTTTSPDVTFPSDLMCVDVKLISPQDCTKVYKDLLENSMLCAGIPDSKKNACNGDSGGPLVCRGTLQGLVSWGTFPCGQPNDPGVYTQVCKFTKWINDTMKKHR
FXN GAA850 act – FXN promoter activators, primary screen, cell-based, luciferase luminescence, HEK293 lucGAA850 | HEK293 lucGAA850 FXN promoter luciferase reporter, 24 h; percent of 10 µM SAHA response | activation, % at 6 µM | 360,000 tested, 0.56% active;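 active means activation above the average of all compounds screened plus 3 SD, cutoff fixed separately per campaign, cut at about 7.5% in these data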;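 further: 0% = DMSO wells and 100% = 10 µM SAHA wells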
FAS-TE inh – FAS thioesterase domain inhibitors, primary screen, biochemical, fluorescence intensity, uHTS; AID 602261, 2012; Fatty acid synthase (Homo sapiens), P49327; inhibition, % at 15 µM; recombinant FAS-TE, OMFH fluorogenic substrate, fluorescence endpoint; 360,000 tested, 0.67% active;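 active means compounds whose normalised, plate-corrected inhibition of enzyme fluorescence in the single-dose primary screen is 50% or more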;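 further: 0% = DMSO with enzyme and 100% = substrate without enzyme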
SMARCA2 act – SMARCA2 (BRM) function activators, primary screen, cell-based, luminescence, high throughput | 370,000 tested, 1% active | activation, % at 9.1 µM | AID 652017, 2013 | MG213 cells, MMTV-luciferase reporter, dexamethasone, overnight; in the data active means activation above about 7.8%;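 further: 0% = vehicle wells and 100% = reference activator wells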
SMARCA2 conf – SMARCA2 (BRM) function activators, confirmation, cell-based, luminescence, triplicate; shares compounds with SMARCA2 act; MG213 cells, MMTV-luciferase with dexamethasone, overnight; MG213 cells expressing E1A, Rb sequestered; DMSO wells 0%, reference activator 100%; activation, % at 9.1 µM; 3,500 tested, 30% active;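 active means activation above its plate's cutoff, the mean activation of tested wells plus 3 SD, cut at about 7.9% in these data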
GAL4-VP16 Luc – GAL4-VP16 luciferase reporter activation, counter-screen for SMARCA2 (BRM) activator project, cell-based, pG5luc, luminescence, high throughput; HEK293 GAL4-VP16 pG5luc reporter; scaled: DMSO wells 0%, SAHA wells 100%; AID 686939, 2013; 3,500 tested, 41% active; shares compounds with SMARCA2 act; activation, % at 9.1 µM;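 active means activation above the solvent-only control well mean plus 3 SD, averaged across control plates, cut at about 5.2% in these data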
Numbers without * were called inactive. Sampled rows, rich in hits. Any-hit rate of the full collection: about 2.9%.

Results for Cn1nc(NC(=O)C(C)(C)C)c2c(F)cccc21 ?
proKLK7 act: 0; FXN GAA850 act: 0; FAS-TE inh: -4; SMARCA2 act: 0

How did Cc1occc1C(=O)N/N=C/C1=C(N2CCOCC2)C(=C\c2ccc(Cl)cc2)/CC1 do in these assays?
proKLK7 act: 0; FXN GAA850 act: 5; FAS-TE inh: 1; SMARCA2 act: 0

What do the screens show for `O=C(c1cccc(C(F)(F)F)c1)N1CCN(c2cc(=O)[nH]nc2-c2ccccc2)CC1`?
proKLK7 act: 0; FXN GAA850 act: 2; FAS-TE inh: 0; SMARCA2 act: 3

How did O=C(CN1C(=O)NC2(CCCc3ccccc32)C1=O)Nc1cccc(S(=O)(=O)N2CCCCC2)c1 (centres undefined) do in these assays?
proKLK7 act: 0; FXN GAA850 act: 1; FAS-TE inh: 19; SMARCA2 act: -4

What do the screens show for `Cn1c(=O)c(=O)n(C)c2cc(S(=O)(=O)N3CCCC3C(=O)Nc3ccccc3F)ccc21` (centres undefined)?
proKLK7 act: 0; FXN GAA850 act: 1; FAS-TE inh: -4; SMARCA2 act: 0

What do the screens show for `CCN1C(=O)c2cccc3c(S(=O)(=O)Nc4ccccc4)ccc1c23`?
FXN GAA850 act: 4; FAS-TE inh: 0

What do the screens show for `CCOC(=O)C1(C(F)(F)F)N=C(C(F)(F)F)Nc2ccccc21` (centres undefined)?
proKLK7 act: 0; FXN GAA850 act: 0; FAS-TE inh: -8; SMARCA2 act: 9.8*; SMARCA2 conf: -1; GAL4-VP16 Luc: 0

Results for CC(c1ccccc1)N1CCn2c(nc3cc(NC(=O)c4cccs4)ccc32)C1 (centres undefined) ?
proKLK7 act: -9; FXN GAA850 act: 2; FAS-TE inh: 0; SMARCA2 act: 9.9*; SMARCA2 conf: 7; GAL4-VP16 Luc: 3

What do the screens show for `CCn1cc(C(=O)N2CCCC2)c(=O)c2cc(S(=O)(=O)N3CC(C)CC(C)C3)ccc21` (centres undefined)?
proKLK7 act: 0; FXN GAA850 act: 2; FAS-TE inh: -3; SMARCA2 act: -3

Results for O=C(O)c1ccc(C[n+]2c(-c3ccccc3)csc2Nc2ccccc2)cc1 ?
proKLK7 act: -1; FXN GAA850 act: 0; FAS-TE inh: -3; SMARCA2 act: 10*; SMARCA2 conf: -2; GAL4-VP16 Luc: 1

What do the screens show for `COCCCn1c(=O)/c(=C\c2ccccc2OC(F)F)s/c1=C(/C#N)C(=O)NC(C)C`?
proKLK7 act: 0; FXN GAA850 act: 4; FAS-TE inh: 7; SMARCA2 act: 14*; SMARCA2 conf: 5; GAL4-VP16 Luc: 2

How did Cc1cc(OCc2cn3cccnc3n2)ccc1Cl do in these assays?
proKLK7 act: 0; FXN GAA850 act: 7; FAS-TE inh: -11; SMARCA2 act: 8.4*; SMARCA2 conf: 8.5*; GAL4-VP16 Luc: 5.6*

What do the screens show for `CCOC(=O)c1c(NC(=O)COC(=O)CCNS(=O)(=O)c2ccccc2)sc(C(=O)N(C)C)c1C`?
proKLK7 act: 0; FXN GAA850 act: 1; FAS-TE inh: -2; SMARCA2 act: 1

How did COc1ccc(COC(=O)C2=C(C)NC(=O)NC2c2ccccc2F)cc1 (centres undefined) do in these assays?
proKLK7 act: 0; FXN GAA850 act: 0; FAS-TE inh: 1; SMARCA2 act: 0

What do the screens show for `COc1ccc(NS(=O)(=O)/C=C/c2ccccc2)cc1`?
proKLK7 act: 1; FXN GAA850 act: -1; FAS-TE inh: 2; SMARCA2 act: 8.6*; SMARCA2 conf: -2; GAL4-VP16 Luc: 2

Results for COc1ccc(C(=O)Nc2cccc(/C(C)=N\NC(=O)c3ccoc3C)c2)cc1OC ?
proKLK7 act: 0; FXN GAA850 act: 7; FAS-TE inh: 2; SMARCA2 act: 8.4*; SMARCA2 conf: -3; GAL4-VP16 Luc: 7.9*

What do the screens show for `CC1(c2ccc3c(c2)OCCO3)NC(=O)N(CC(=O)Nc2ccccc2F)C1=O` (centres undefined)?
proKLK7 act: 0; FXN GAA850 act: 5; FAS-TE inh: -8; SMARCA2 act: 1

What do the screens show for `O=C(NCC1CCCCC1)c1cc([N+](=O)[O-])ccc1N1CCOCC1`?
proKLK7 act: 1; FXN GAA850 act: 0; FAS-TE inh: 37; SMARCA2 act: -3

What do the screens show for `O=C(CSc1nnc(-c2cccnc2)o1)Nc1ccc(F)cc1`?
proKLK7 act: 0; FXN GAA850 act: 2; FAS-TE inh: -7; SMARCA2 act: 0
